Experiment [1] deals with M-phase phosphoprotein 8 (Homo sapiens) (UniProt Q99549). Nature of the experiment: qHTS Validation Assay for Inhibitors for MPP8 Chromodomain Interactions with Methylated Histone Tails (AID 488949).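 Also: 50 nM MPP8 with 50 nM peptide preformed then compounds added for 30 min; AlphaScreen signal from MPP8 chromodomain bound to biotinylated H3K9me3 peptide; top concentration of the series differs between compounds; nearly all actives have a fitted effect of over 55% in size.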 The procedure, abridged: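 50 nM MPP8 + 50 nM b-H3K9me3 peptide, PBS pH 7.4/0.01% Tween-20, 30 min RT; + cpd 30 min RT; + AlphaScreen donor/Ni-chelate acceptor beads 10 ug/mL final, 30 min dark; luminescence read.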
For orientation: qHTS replaces the single test concentration by a dilution series.

Experiment [2] deals with Transient receptor potential cation channel subfamily V member 1 (Homo sapiens) (UniProt Q8NER1). The experiment in a line: HTS Assay for Compounds that Act as Enhancers of the Vanilloid Receptor 1 (AID 488979). In outline:
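Calcium influx kinetics via Fluo-8 (480/520 nm) in TRPV1-expressing cells, 2000/well cultured overnight at 35.5C. Compound-alone read 3 min (agonist phase), followed by EC20 capsaicin challenge for 2 min (enhancer phase).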

The target in experiment [3] is Thyrotropin receptor (Homo sapiens) (UniProt P16473). Nature of the experiment: qHTS Assay for Antagonists of the Thyroid Stimulating Hormone Receptor (AID 488980). Also: series mostly up to about 58 µM. The procedure, abridged: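 Readout is cAMP by HTRF competition between cellular cAMP and cAMP-d2 for a cryptate-labelled antibody. Antagonism was assessed in TSHR-transfected HEK293 cells stimulated with 4 nM TSH (EC80, final) in the presence of RO 20-1724.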

Experiment [4] addresses Thyrotropin-releasing hormone receptor (Homo sapiens) (UniProt P34981). The experiment in a line: qHTS for Small Molecule Agonists and Allosteric Enhancers of Human TRH Receptor: Validation Screen for Agonists (AID 493127;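 active = calcium activation more than 3 SD above the typical response in the agonist read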;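 also: intracellular calcium rise by fluo-8 fluorescence before TRH EC20 addition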). To be noted: TRH receptor agonist cell assay; at 2 µM; active compounds read high. The procedure, abridged: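 Compounds are added by online pintool to dye-loaded TRHR cells while fluorescence is recorded every second. A rise in calcium signal during the agonist read marks activation; a later 10 nM TRH addition (EC20) serves the separate enhancer mode.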

Experiment [5] concerns the target Galactokinase (Homo sapiens) (UniProt P51570). Nature of the experiment: qHTS Validation Assay for Inhibitors of Human Galactokinase (GALK) (AID 493189). In outline: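 5 nM GALK / 100 uM galactose / 35 uM ATP, 20 mM HEPES pH8.0, 5 mM MgCl2, 60 mM NaCl, 1 mM DTT, 0.01% BSA (final). RT 1 h; Kinase-Glo Plus luminescence.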
Experiment [6] is described as follows: Validation screen for small molecules that induce DNA re-replication in SW480 colon adenocarcinoma cells (AID 504364). The procedure, abridged:
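Image-based qHTS: compounds were incubated with SW480 cells for 48 hr, nuclei stained with Hoechst, and per-nucleus fluorescence intensity scanned to flag cells with excess DNA content.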

The target of experiment [7] is ATP-dependent 6-phosphofructokinase (Trypanosoma brucei brucei) (UniProt O15648). The experiment in a line: qHTS Assay to Find Inhibitors of T. brucei phosphofructokinase: hit validation (AID 492961).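 Also: luminescence reports ADP formed as PFK phosphorylates fructose-6-phosphate with ATP; series mostly up to about 51 µM.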 In outline: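 In this biochemical qHTS validation, titrated compounds were tested against 1.25 nM PFK with 0.1 mM ATP and 0.5 mM F6P. Percent activity came from controls lacking or containing enzyme.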

Experiment [8] addresses Ubiquitin carboxyl-terminal hydrolase 1 (Homo sapiens) (UniProt O94782). Nature of the experiment: Inhibitors of USP1/UAF1: Pilot qHTS (AID 504865). Also: nearly all actives have a fitted effect of over 35% in size. Also: potency is read from the fitted curve at half-maximal effect. The procedure, abridged:
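In 50mM HEPES pH 7.8 containing 0.5mM EDTA, 1mM TCEP, 0.1 mg/ml BSA and 0.01% Tween-20, 1nM USP1/UAF1 is exposed to compound for 15 min, then Ub-Rho (150nM final) is added and fluorescence is read over time.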

Unmarked numbers belong to inactive results. Inconclusive results are not listed. A call without a number means that no potency is given here. Calls of active or inactive are those of the source. Unless noted, calls follow the shape of the dose curve; as a rule, active = well fitted curve in the direction sought with a large enough effect; inconclusive = small, poorly fitted or top-dose-only effect, or another doubt; inactive = no such curve, though single readings can be large; an effect the other way counts as inactive or inconclusive.

Ubiquitin carboxyl-terminal hydrolase 1 (Homo sapiens), sequence (O94782 whole entry, looked up): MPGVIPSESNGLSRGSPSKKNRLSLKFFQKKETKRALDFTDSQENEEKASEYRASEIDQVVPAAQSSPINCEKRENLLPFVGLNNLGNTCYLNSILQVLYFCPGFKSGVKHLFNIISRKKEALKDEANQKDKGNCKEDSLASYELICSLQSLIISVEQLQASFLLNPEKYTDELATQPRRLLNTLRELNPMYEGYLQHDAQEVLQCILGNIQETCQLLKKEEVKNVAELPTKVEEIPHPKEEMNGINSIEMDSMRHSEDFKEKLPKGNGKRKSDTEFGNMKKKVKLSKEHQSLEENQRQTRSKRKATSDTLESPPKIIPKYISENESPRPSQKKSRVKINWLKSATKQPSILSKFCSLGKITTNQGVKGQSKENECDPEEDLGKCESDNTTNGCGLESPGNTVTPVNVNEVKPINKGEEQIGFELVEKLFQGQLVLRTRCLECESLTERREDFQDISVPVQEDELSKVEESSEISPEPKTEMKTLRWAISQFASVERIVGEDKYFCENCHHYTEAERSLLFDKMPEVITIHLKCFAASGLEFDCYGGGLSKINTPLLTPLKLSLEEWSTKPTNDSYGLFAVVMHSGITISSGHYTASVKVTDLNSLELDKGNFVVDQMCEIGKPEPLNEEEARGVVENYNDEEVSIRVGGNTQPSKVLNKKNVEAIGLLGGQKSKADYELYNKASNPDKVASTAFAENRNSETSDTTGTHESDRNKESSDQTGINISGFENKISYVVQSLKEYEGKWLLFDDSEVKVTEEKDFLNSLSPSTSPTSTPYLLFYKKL
ATP-dependent 6-phosphofructokinase (Trypanosoma brucei brucei), sequence (O15648 whole entry, looked up): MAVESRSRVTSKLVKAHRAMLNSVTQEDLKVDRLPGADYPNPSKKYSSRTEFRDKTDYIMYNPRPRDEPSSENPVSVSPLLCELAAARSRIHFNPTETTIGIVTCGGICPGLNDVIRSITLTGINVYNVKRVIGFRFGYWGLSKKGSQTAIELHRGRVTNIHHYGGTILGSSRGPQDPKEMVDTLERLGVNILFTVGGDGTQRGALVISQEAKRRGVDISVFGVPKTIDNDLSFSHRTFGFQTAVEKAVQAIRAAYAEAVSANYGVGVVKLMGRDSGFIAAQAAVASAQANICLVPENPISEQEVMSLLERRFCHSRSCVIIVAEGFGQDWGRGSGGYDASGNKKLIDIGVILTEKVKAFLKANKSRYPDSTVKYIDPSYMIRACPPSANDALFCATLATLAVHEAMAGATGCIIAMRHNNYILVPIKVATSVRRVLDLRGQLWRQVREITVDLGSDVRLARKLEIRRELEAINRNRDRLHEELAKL
Thyrotropin receptor (Homo sapiens), sequence (P16473 whole entry, looked up): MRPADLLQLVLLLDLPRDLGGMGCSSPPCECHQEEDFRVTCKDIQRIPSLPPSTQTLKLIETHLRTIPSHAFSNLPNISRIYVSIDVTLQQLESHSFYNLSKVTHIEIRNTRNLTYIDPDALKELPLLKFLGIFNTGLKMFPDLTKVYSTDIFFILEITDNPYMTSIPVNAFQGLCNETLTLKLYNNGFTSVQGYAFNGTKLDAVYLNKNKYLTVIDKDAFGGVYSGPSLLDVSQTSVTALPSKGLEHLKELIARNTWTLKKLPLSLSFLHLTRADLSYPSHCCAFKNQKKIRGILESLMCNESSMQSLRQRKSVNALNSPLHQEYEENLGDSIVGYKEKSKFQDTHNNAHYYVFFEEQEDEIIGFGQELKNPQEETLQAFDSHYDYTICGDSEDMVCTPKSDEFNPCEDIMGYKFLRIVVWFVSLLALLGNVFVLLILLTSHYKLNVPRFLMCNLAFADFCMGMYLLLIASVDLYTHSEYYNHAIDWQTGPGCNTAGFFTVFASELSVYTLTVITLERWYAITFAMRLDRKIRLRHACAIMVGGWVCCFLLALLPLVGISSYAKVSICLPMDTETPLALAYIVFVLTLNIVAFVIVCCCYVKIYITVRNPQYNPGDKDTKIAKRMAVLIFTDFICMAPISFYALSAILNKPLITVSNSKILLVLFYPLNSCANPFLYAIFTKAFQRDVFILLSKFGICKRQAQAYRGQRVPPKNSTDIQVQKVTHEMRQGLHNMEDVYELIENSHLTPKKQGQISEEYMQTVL
Galactokinase (Homo sapiens), sequence (P51570 whole entry, looked up): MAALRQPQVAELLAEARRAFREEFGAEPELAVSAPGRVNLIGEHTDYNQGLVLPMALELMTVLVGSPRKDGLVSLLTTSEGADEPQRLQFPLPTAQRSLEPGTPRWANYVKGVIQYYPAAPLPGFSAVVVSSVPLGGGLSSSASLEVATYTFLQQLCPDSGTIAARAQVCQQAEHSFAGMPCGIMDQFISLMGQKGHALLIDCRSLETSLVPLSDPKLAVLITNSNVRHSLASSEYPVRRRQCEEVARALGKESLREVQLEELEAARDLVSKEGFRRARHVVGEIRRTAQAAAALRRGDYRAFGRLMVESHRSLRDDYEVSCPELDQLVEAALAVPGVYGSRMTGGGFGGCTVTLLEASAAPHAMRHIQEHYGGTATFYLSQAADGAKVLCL
M-phase phosphoprotein 8 (Homo sapiens), sequence (Q99549 whole entry, looked up): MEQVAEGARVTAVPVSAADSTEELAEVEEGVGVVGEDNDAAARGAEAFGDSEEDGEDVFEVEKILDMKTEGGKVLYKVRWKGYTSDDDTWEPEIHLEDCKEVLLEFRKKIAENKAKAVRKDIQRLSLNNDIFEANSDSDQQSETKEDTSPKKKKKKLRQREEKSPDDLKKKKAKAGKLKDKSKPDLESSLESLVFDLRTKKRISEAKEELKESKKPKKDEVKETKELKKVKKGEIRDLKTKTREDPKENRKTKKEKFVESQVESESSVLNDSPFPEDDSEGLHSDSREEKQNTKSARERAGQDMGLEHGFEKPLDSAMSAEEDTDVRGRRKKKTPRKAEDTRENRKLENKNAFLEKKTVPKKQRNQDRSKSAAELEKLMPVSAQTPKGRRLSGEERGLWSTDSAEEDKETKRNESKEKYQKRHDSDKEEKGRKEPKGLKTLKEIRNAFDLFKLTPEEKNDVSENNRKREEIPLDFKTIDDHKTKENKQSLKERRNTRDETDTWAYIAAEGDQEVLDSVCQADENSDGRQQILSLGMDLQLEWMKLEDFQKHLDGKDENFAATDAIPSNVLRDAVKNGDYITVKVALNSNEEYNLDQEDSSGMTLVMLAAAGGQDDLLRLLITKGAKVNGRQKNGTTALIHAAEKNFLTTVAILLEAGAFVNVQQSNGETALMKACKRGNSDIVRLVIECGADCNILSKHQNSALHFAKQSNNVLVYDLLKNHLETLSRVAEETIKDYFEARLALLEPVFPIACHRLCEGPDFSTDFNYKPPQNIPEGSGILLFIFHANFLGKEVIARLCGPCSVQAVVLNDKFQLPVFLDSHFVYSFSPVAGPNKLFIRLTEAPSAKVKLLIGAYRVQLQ
Thyrotropin-releasing hormone receptor (Homo sapiens), sequence (P34981 whole entry, looked up): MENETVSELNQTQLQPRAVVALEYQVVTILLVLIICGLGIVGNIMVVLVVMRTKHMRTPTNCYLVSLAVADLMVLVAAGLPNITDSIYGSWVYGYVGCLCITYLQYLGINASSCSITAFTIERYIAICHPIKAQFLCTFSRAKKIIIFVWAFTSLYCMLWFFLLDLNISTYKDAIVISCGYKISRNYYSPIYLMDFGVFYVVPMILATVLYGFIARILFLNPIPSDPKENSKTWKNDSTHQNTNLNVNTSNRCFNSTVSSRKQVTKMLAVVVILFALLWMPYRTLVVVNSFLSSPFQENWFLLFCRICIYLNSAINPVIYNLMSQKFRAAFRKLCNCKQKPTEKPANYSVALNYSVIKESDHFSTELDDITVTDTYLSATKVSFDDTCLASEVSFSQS
Transient receptor potential cation channel subfamily V member 1 (Homo sapiens), sequence (Q8NER1 whole entry, looked up): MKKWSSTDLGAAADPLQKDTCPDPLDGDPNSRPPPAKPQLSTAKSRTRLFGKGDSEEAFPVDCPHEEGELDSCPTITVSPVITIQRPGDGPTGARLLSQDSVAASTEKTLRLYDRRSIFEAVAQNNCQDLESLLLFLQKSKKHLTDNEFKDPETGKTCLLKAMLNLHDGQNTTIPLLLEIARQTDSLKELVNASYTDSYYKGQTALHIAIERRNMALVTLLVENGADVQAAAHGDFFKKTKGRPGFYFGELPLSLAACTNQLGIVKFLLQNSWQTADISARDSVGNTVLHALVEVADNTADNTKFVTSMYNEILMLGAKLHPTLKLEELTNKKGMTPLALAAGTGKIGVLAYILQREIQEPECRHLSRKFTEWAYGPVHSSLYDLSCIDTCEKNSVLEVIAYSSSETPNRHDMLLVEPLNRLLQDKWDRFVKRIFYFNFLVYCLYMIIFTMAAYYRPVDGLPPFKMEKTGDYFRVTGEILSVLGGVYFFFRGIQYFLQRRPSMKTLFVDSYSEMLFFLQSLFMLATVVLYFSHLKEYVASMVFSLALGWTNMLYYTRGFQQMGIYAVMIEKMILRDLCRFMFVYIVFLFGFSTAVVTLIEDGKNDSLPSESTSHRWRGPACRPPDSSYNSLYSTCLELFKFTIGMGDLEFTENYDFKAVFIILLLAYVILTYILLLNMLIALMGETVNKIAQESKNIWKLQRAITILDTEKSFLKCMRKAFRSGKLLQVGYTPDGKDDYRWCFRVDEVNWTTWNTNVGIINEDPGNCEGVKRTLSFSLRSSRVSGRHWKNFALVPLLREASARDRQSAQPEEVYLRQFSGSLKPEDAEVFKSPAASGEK

Regarding `CN1C(C)(C)CCCC1(C)C`, the outcome in experiment [1], in experiment [2], in experiment [3], in experiment [5] and in experiment [6] was inactive. In experiment [4], the activation is 0.688%.

For `Cc1c(C(=O)NCCO)[n+](=O)c2ccccc2n1[O-]`, the result in experiment [7] was inactive. Also, the Potency result in experiment [8] was “inactive”.

`Cc1cc(-n2nc3ccc(Cl)cc3n2)c(O)c(C(C)(C)C)c1`: in experiment [7], the call was inactive. Besides, the Potency entry in experiment [8] is “inactive”.

Take `NC(=O)NS(=O)(=O)c1ccc(N)cc1`: the outcome in experiment [7] was inactive. Moreover, in experiment [8], the Potency entry was “inactive”.

As to `Cc1c(C)c2c(c(C)c1OC(=O)c1cccnc1)CC[C@@](C)(CCC[C@H](C)CCC[C@H](C)CCCC(C)C)O2`, the molecule was classed as inactive in experiment [7]. In experiment [8], the Potency result is “inactive”.

Consider `COc1ccccc1Oc1c(NS(=O)(=O)c2ccc(C(C)(C)C)cc2)nc(-c2ncccn2)nc1OCCO`, for which the result in experiment [7] was inactive. Besides, the Potency entry in experiment [8] was “inactive”.

With `CC1CCN(CCCC(=O)c2ccc(F)cc2)CC1`, the call in experiment [7] was inactive. Further, in experiment [8], the Potency result was “inactive”.

For `CCc1nnc(NS(=O)(=O)c2ccc(N)cc2)s1`, the outcome in experiment [7] was inactive. For the same molecule, the Potency entry in experiment [8] was “inactive”.

Turning to `O=c1[nH]c2cc(C(F)(F)F)c(N3CCOCC3)cc2n(CP(=O)(O)O)c1=O`, the call in experiment [7] was inactive. Moreover, the Potency entry in experiment [8] is “inactive”.

In the case of `C=CCNC(N)=S`, in experiment [7], the molecule was called inactive. Further, the Potency entry in experiment [8] was “inactive”.

For `NC(N)=NS(=O)(=O)c1ccc(N)cc1`, in experiment [7], the outcome was inactive. The Potency entry in experiment [8] is “inactive”.

For the molecule `O=C(CN1CCNCC1)NC1CCCCC1`, the result in experiment [7] was inactive. Besides, the Potency result in experiment [8] was “inactive”.

For the molecule `CCCCCC(N)=O`, the molecule was called inactive in experiment [7]. The Potency entry in experiment [8] was “inactive”.

Consider `C[C@H]1COc2c(C3(N)CC3)c(F)cc3c(=O)c(C(=O)O)cn1c23`, for which, in experiment [7], the outcome was inactive. Moreover, the Potency result in experiment [8] was “inactive”.

Turning to `O=c1[nH]c(=O)c2ccccc2o1`, in experiment [7], the outcome was inactive. Further, in experiment [8], the Potency result is “inactive”.

For the molecule `NCc1ccc(S(N)(=O)=O)cc1`, in experiment [7], the call was inactive. In addition, the Potency result in experiment [8] is “inactive”.

Take `O=C(O)Cn1c(C(=O)Nc2nc(-c3ccccc3Cl)cs2)cc2ccccc21`: the call in experiment [7] was inactive. For the same molecule, the Potency in experiment [8] was 79.4 µM (active).

As for `CCCCCCCCCCCCCCCCN`, the molecule was called inactive in experiment [7]. Moreover, in experiment [8], the Potency result is “inactive”.

For `N[C@@H](Cc1ccc(O)cc1)C(=O)O`, the outcome in experiment [7] was inactive. In addition, the Potency result in experiment [8] was “inactive”.

With `Cc1cccc(C(=O)O)c1O`, the molecule was called inactive in experiment [7]. Moreover, the Potency entry in experiment [8] is “inactive”.

Consider `NS(=O)(=O)c1cc2c(cc1C(F)(F)F)NCNS2(=O)=O`, for which the molecule was called inactive in experiment [7]. In experiment [8], the Potency entry was “inactive”.

Take `CC(N)CCCC(C)(C)O` (stereo not given): in experiment [7], the molecule was classed as inactive. Besides, the Potency result in experiment [8] is “inactive”.

For the molecule `COc1cc(C(=O)NCCCCCC(=O)O)cc(OC)c1OC`, the molecule was called inactive in experiment [7]. Besides, the Potency entry in experiment [8] was “inactive”.

As to `O=C(Cn1ccnc1[N+](=O)[O-])NCc1ccccc1`, the result in experiment [7] was inactive. The Potency entry in experiment [8] is “inactive”.

Consider `O=C1CC[C@@H](C(=O)O)N1`, for which the molecule was classed as inactive in experiment [7]. Moreover, in experiment [8], the Potency result was “inactive”.

Regarding `CC1CC(OC(=O)c2ccccc2O)CC(C)(C)C1` (stereo not given), the result in experiment [7] was inactive. In experiment [8], the Potency result is “inactive”.

`CC(C)CCCC(C)CCCC(C)CCCCC(C)CCCC(C)CCCC(C)C` (stereo not given): the molecule was classed as inactive in experiment [7]. The Potency result in experiment [8] was “inactive”.

`CC(CN(C)C)C(C)(O)Cc1ccc(Cl)cc1` (stereo not given): in experiment [7], the molecule was called inactive. Besides, the Potency entry in experiment [8] was “inactive”.

As to `COc1cc(O)cc(O)c1`, the molecule was called inactive in experiment [7]. Further, in experiment [8], the Potency entry is “inactive”.

Turning to `CCCCCC(C)N` (stereo not given), the result in experiment [7] was inactive. Also, the Potency result in experiment [8] is “inactive”.

For `CC(=O)Oc1cccc(O)c1`, in experiment [7], the call was inactive. Also, in experiment [8], the Potency result was “inactive”.

On to `O=C(c1ccccc1)C(O)c1ccccc1` (stereo not given), for which the outcome in experiment [7] was inactive. For the same molecule, the Potency entry in experiment [8] was “inactive”.

Regarding `COC(=O)c1ccccc1C(=O)c1ccc(OCCN2CCCCC2)cc1`, the molecule was called inactive in experiment [7]. Moreover, the Potency result in experiment [8] is “inactive”.

In the case of `CC(=O)N[C@@H](Cc1ccc(O)cc1)C(=O)O`, the molecule was called inactive in experiment [7]. The Potency result in experiment [8] was “inactive”.

For `COc1ccc(O)cc1`, the molecule was called inactive in experiment [7]. For the same molecule, in experiment [8], the Potency entry is “inactive”.

As for `CC(=O)OCC(COC(C)=O)OC(C)=O`, the molecule was called inactive in experiment [7]. Moreover, the Potency entry in experiment [8] was “inactive”.

With `COC(=O)c1ccc(O)cc1`, the molecule was called inactive in experiment [7]. Besides, the Potency result in experiment [8] is “inactive”.

Turning to `CCOc1cc(NC(C)=O)ccc1C(=O)OC`, the call in experiment [7] was inactive. The Potency entry in experiment [8] was “inactive”.

For the molecule `CCCNC(C)(C)COC(=O)c1ccccc1`, the molecule was called inactive in experiment [7]. The Potency result in experiment [8] was “inactive”.

Consider `NNc1nnc(NN)c2ccccc12`, for which the call in experiment [7] was inactive. In addition, the Potency result in experiment [8] is “inactive”.

Regarding `CC(C)=CCC/C(C)=C/CO`, the result in experiment [7] was inactive. In addition, the Potency entry in experiment [8] was “inactive”.

On to `CCCCCCCCCCOc1cc2c(=O)c(C(=O)OCC)c[nH]c2cc1OCC`, for which, in experiment [7], the molecule was called inactive. The Potency entry in experiment [8] was “inactive”.

In the case of `CC(C)(C)C(=O)OCOC(=O)[C@@H]1N2C(=O)[C@@H](NC(=O)[C@H](N)c3ccccc3)[C@H]2SC1(C)C`, in experiment [7], the molecule was called inactive. Also, the Potency entry in experiment [8] was “inactive”.

Turning to `Cc1ccccc1N=Nc1ccc(N=Nc2c(O)ccc3ccccc23)c(C)c1`, in experiment [7], the molecule was called inactive. Besides, in experiment [8], the Potency result is “inactive”.

Regarding `Nc1ncnc(Nc2ccccc2)n1`, in experiment [7], the outcome was inactive. Further, in experiment [8], the Potency entry was “inactive”.

`COc1ccc(C(=O)N2CCN(CC(=O)N3CCOCC3)CC2)cc1`: the result in experiment [7] was inactive. Further, in experiment [8], the Potency entry is “inactive”.

As to `CC(=O)Nc1ccc(OCCOCCOc2ccc(NC(C)=O)cc2)cc1`, the call in experiment [7] was inactive. Further, the Potency entry in experiment [8] was “inactive”.

On to `Cc1[nH]c(C)c(Cl)c(=O)c1Cl`, for which, in experiment [7], the outcome was inactive. Further, in experiment [8], the Potency result was “inactive”.

As for `O[C@@H]1CO[C@H]2[C@@H]1OC[C@@H]2O`, the result in experiment [7] was inactive. Besides, the Potency entry in experiment [8] is “inactive”.

Consider `COC(=O)c1cccnc1`, for which the result in experiment [7] was inactive. Further, the Potency entry in experiment [8] was “inactive”.

Turning to `Cc1cc(OI)c(C(C)C)cc1-c1cc(C(C)C)c(OI)cc1C`, the molecule was called inactive in experiment [7]. In experiment [8], the Potency entry was “inactive”.

Regarding `COc1ccc2cc(CCC(C)=O)ccc2c1`, in experiment [7], the outcome was inactive. In addition, in experiment [8], the Potency result is “inactive”.

With `OCC(O)CS` (stereo not given), the call in experiment [7] was inactive. The Potency result in experiment [8] was “inactive”.

The values are drawn from PubChem BioAssay (NCATS).
